The structures appear in SMILES notation. In all, about 410,000 compounds went through this assay and about 2,000 (0.49%) were called active. Where a call stands in place of a potency, no number is given. Inconclusive results (about 8%) are left out. Calls come from the whole dose curve; tested in HEK293 reporter line. The full list was thinned out, with actives kept by preference.
Potency is the fitted concentration of half-maximal effect.

The assay is described as follows: qHTS Assay for Foot and Mouth Disease Virus Antivirals: Primary Screen against the MLPCN compound library. Note: nearly all actives have a fitted effect of over 55% in size. The settings on record: FMDV antiviral cell-based qHTS; series mostly up to 57.9 µM. A general note: qHTS replaces the single test concentration by a dilution series.
On to `CC(=O)c1cc(-c2ccccc2)n(CC(=O)Nc2ccc(C)c(C)c2)c1C`, for which the Potency result was “inactive”.

For the molecule `Cc1ccc(C)c(N2CCN(C(=O)c3ccc(N4CCCC4=O)cc3)CC2)c1`, the Potency entry was “inactive”.

As for `C[C@H](CO)N1C[C@H](C)[C@@H](CN(C)C(=O)NC2CCCCC2)Oc2c(NS(=O)(=O)c3cccs3)cccc2C1=O`, the Potency result is “inactive”.

Consider `Cc1noc(C)c1CSc1nnc(-c2cc(Cl)ccc2Cl)n1N`, for which the Potency result was “inactive”.

On to `Cc1cc2nc(N3C(=O)CNC3=S)sc2cc1C`, for which the Potency is 20 µM (active).

In the case of `O=C(N/N=C/c1cccs1)C(O)c1ccccc1` (centres undefined), the Potency entry was “inactive”.

Consider `Cc1ccc(S(=O)(=O)N(C)CCCC(=O)Nc2ccncc2)cc1`, for which the Potency entry is “inactive”.

For the molecule `O=C(Nc1ccc2nc(SCCOc3ccccc3)sc2c1)c1cccs1`, the Potency entry was “inactive”.

Take `Cc1nn2cnnc2c(C)c1Cc1ccc(Cl)cc1`: the Potency entry was “inactive”.

For the molecule `CCOCCCNC(=S)N1CCN(c2nc(-c3ccccc3)cs2)CC1`, the Potency result is “inactive”.

As to `CCCC(=O)Nc1ccc2nc(C)n(Cc3ccccc3Cl)c(=O)c2c1`, the Potency entry was “inactive”.

Turning to `c1csc(CNc2ccc3c(c2)OCCO3)c1`, the Potency entry is “inactive”.

On to `Cc1ccc(-c2nc(C)c(C(=O)O)s2)cc1`, for which the Potency is 25.1 µM (active).

Turning to `O=C1NC(=O)N(c2ccc3c(c2)OCO3)C(=O)/C1=C/c1ccsc1`, the Potency result was “inactive”.

For the molecule `COc1ccc(C(=O)Nc2nc3ccccc3s2)c(OC)c1`, the Potency entry is “inactive”.

On to `CC(C)CC(=O)Nc1ccccc1N1CCN(c2ccccc2)CC1`, for which the Potency entry is “inactive”.

`CCn1c(=S)sc2c(=O)n(CC(=O)Nc3cccc(Cl)c3)c(C)nc21`: the Potency result was “inactive”.

Regarding `Cc1nn(C(C)C)c(C)c1CN1CCCC(C(=O)c2cccc(OC(C)C)c2)C1` (centres undefined), the Potency result is “inactive”.

Regarding `COc1ccc(NC(=O)c2cc3ccccc3o/c2=N\NS(=O)(=O)c2ccc(C)cc2)cc1`, the Potency result was “inactive”.

Take `CC(=O)c1cccc(NS(=O)(=O)c2ccc(N/C=C\C(=O)c3ccc(C)cc3)cc2)c1`: the Potency entry is “inactive”.

Take `Cc1cc(C)c2sc(N(CCN(C)C)C(=O)c3c(F)cccc3F)nc2c1`: the Potency entry is “inactive”.

For `COc1cc(-c2cc(NC=O)c3ncc(-c4cccc(C(F)(F)F)c4)n3c2)cc(OC)c1OC`, the Potency result is “inactive”.

Regarding `CO/N=C\c1cc(C(=O)c2ccc(Cl)cc2Cl)cn1C`, the Potency entry is “inactive”.

As to `CCc1nnc(NC(=O)c2nc(S(=O)(=O)Cc3ccccc3)ncc2Cl)s1`, the Potency is 20 µM (active).

As for `CCc1ccc(NC(=O)c2sc3nc(C)nc(N4CCN(c5ccccn5)CC4)c3c2C)cc1`, the Potency result is “inactive”.

With `Cc1cc(C)cc(NC(=O)c2ccc(N3C(=O)C4CCCCC4C3=O)cc2)c1` (centres undefined), the Potency result was “inactive”.

In the case of `COc1ccccc1S(=O)(=O)Cc1ccc(C(=O)NCc2ccc3c(c2)OCO3)o1`, the Potency entry was “inactive”.

`O=C(CSc1nc2ccccc2[nH]1)c1ccc(Cl)s1`: the Potency entry is “inactive”.

As for `O=C(Nc1cccc(Cl)c1N1CCOCC1)c1cc([N+](=O)[O-])ccc1N1CCOCC1`, the Potency entry is “inactive”.

Regarding `CCOC(=O)c1nc2ccccc2s1`, the Potency entry was “inactive”.

Turning to `CCCCCc1nnc(NC(=O)c2cccc(S(=O)(=O)N3CCOCC3)c2)s1`, the Potency result was “inactive”.

For `COc1cccc(/C=N/NC(=O)CSc2nnc(C)n2-c2ccccc2)c1OC`, the Potency result was “inactive”.

Consider `CN(CCC#N)c1ccc(/C=C(\C#N)c2ccccn2)cc1`, for which the Potency is 14.1 µM (active).

Turning to `Cc1ccc(NC(=O)c2ccc(NC(=O)c3ccccc3)cc2)cc1C`, the Potency result was “inactive”.

Take `CCOC(=O)c1ccc(N2C=C(C(=O)OC)C(c3ccc(OC)c(O)c3)C(C(=O)OC)=C2)cc1`: the Potency entry was “inactive”.

On to `CC(C)C(OC(=O)c1cccc(S(=O)(=O)NCC(F)(F)F)c1)C(=O)NC(N)=O` (centres undefined), for which the Potency result is “inactive”.

Regarding `O=C(Nc1ccc(N2CCOCC2)c(Cl)c1)c1c(F)c(F)c(F)c(F)c1F`, the Potency entry is “inactive”.

For the molecule `c1ccc2sc(NN=C3CCCCCC3)nc2c1`, the Potency was 15.8 µM (active).

`CCN(CC)S(=O)(=O)c1ccc(C)c(NC(=O)CSc2nc3ccc(C)cc3[nH]2)c1`: the Potency entry was “inactive”.

Turning to `CC(=O)Nc1scc(C)c1-c1nc2ccccc2s1`, the Potency entry was “inactive”.

Turning to `O=C1NC(=O)N(CCc2ccc(F)cc2)C(=O)/C1=C/C=C/c1ccccc1`, the Potency is 10 µM (active).

With `O=C(NCCN1CCC(n2c(=O)[nH]c3ccccc32)CC1)c1ccc(Cl)cc1`, the Potency result was “inactive”.

As to `OC[C@@H]1CN(Cc2ccc(Cl)cc2)C[C@H](n2cnc3c(NC4CCCC4)ncnc32)O1`, the Potency entry was “inactive”.

In the case of `CN(c1ccccc1)S(=O)(=O)c1ccc(C(=O)NCCc2ccc(F)cc2)cc1`, the Potency result is “inactive”.

Consider `CN(C)/C=C/C(=O)c1cccc(Oc2ncccn2)c1`, for which the Potency entry was “inactive”.

In the case of `COc1cc2[nH]c(=S)nc(NC3CCCCCC3)c2cc1OC`, the Potency entry was “inactive”.

Regarding `O=C(Nc1cccc(S(=O)(=O)N2CCCCC2)c1)c1cnccn1`, the Potency result was “inactive”.

For the molecule `CN(C)S(=O)(=O)N1CCC(Oc2cccc(C(=O)NCCC3=CCCCC3)c2)CC1`, the Potency result is “inactive”.

Turning to `Cc1cccc(-n2nnnc2SCC(=O)NCC2CCCO2)c1` (centres undefined), the Potency entry is “inactive”.

Take `COc1ccc(C(C)=O)cc1COC(=O)CNC(=O)c1ccccc1F`: the Potency result is “inactive”.

`CCOC(=O)c1cc(C)n(CC2CCC(C(=O)Nc3ccc(OC)cc3)CC2)c1C` (centres undefined): the Potency entry was “inactive”.

In the case of `C=CCc1ccccc1OCC(O)CN1CCN(c2ccccc2OC)CC1` (centres undefined), the Potency entry was “inactive”.

`COC(=O)c1nnn(-c2nonc2N)c1CSc1nc2ccccc2s1`: the Potency entry was “inactive”.

For `Cc1oc(-c2cccs2)nc1CSCC(=O)N1CCC2(CC1)OCCO2`, the Potency entry was “inactive”.

Turning to `Cc1nn(-c2ccccc2)nc1C(=O)NN`, the Potency entry is “inactive”.

Regarding `CC1(C)Cc2ccccc2-c2nnc(-c3ccc4ccccc4n3)n21`, the Potency entry is “inactive”.

For `CCOc1ccccc1/C=N/n1c(C)nc2ccccc2c1=O`, the Potency entry is “inactive”.

As to `FC(F)(F)c1nnc(-c2ccccc2)nc1Oc1ccc(Cl)cc1Cl`, the Potency entry is “inactive”.

With `COc1cc(OC)c(OC)cc1CN1CCc2nc(N3CCN(c4ncccn4)CC3)ncc2C1`, the Potency entry is “inactive”.

On to `CCC(Sc1nc(C)cc(C)n1)C(=O)O` (centres undefined), for which the Potency result was “inactive”.

As for `C=CC[C@@H](CC(=O)OC(C)(C)C)C(=O)OC[C@@H]1CCCN1C(=O)[C@@H](CC=C)CC(=O)N[C@H](CO)Cc1ccccc1`, the Potency was 14.1 µM (active).

As to `COc1ccc(CNC(=O)Cn2c(=O)nc(-c3ccccc3)c3ccccc32)cc1OC`, the Potency is 20 µM (active).

As to `O=C1Nc2ccc(Br)cc2/C1=C/C(=O)c1ccccc1`, the Potency entry is “inactive”.

For the molecule `O=C(Nc1cccc(C(F)(F)F)c1)c1ccc2c(c1)nnn2C1CCCC1`, the Potency is 12.6 µM (active).

`COCC(=O)N1CCC2(CC1)CCN(c1ccc(-c3ccccc3)cc1)CC2`: the Potency entry is “inactive”.

For `Cc1cc[n+](CC(=O)c2ccc(NC(=O)c3ccccc3)cc2)c2ccccc12`, the Potency result is “inactive”.

As to `COc1cc(CNc2ncnc3c2ncn3[C@H]2CN(Cc3ccc(F)cc3)C[C@@H](CO)O2)cc(OC)c1OC`, the Potency result is “inactive”.

As to `CC(C)(C)C(=O)Nc1ccc(-c2nc3ccccc3s2)cc1`, the Potency entry was “inactive”.

For the molecule `COc1cccc(Oc2cnc(N)nc2-c2ccc(OC)cc2O)c1`, the Potency entry is “inactive”.

In the case of `CCC(C)n1c(S(=O)(=O)O)nc2ccccc21` (centres undefined), the Potency result was “inactive”.

As to `CC1CC(C)CN(S(=O)(=O)c2ccc(C(=O)Nc3sccc3C(N)=O)cc2)C1` (centres undefined), the Potency is 8.91 µM (active).

Turning to `CCOc1ccc(S(=O)(=O)N2CCN(C(=O)c3cc(C4CC4)nn3-c3ccccc3)CC2)cc1`, the Potency result was “inactive”.

Consider `Cc1nc(NC(=O)/C=C/c2ccc(C(C)(C)C)cc2)sc1C(=O)N(C)C`, for which the Potency entry was “inactive”.

As for `COc1cc(CNCc2ccccn2)ccc1OCc1ccccc1Cl`, the Potency result was “inactive”.

With `CC1(Cc2ccc(C(F)(F)F)o2)C(=O)Nc2cc(-c3ccc(F)cc3F)ccc21` (centres undefined), the Potency entry was “inactive”.

`CC(C)c1ccc(/C=N/Nc2ccc(C(=O)O)cc2)cc1`: the Potency entry is “inactive”.

Regarding `O=c1[nH]c(SCc2ccccc2Cl)nc2c1cnn2-c1ccccc1`, the Potency result was “inactive”.

For `Cn1c(=O)c2c(SCC(=O)N3CCN(c4ccccc4)CC3)nc(C3CC3)nc2n(C)c1=O`, the Potency entry was “inactive”.

As for `Cc1oc(-c2nc3ccccc3n2C)cc1C(=O)c1ccccc1`, the Potency is 17.8 µM (active).

As to `Cc1ccc(S(=O)(=O)N/N=C/c2ccc(OCC(=O)N3CCOCC3)cc2)cc1`, the Potency result was “inactive”.

With `Cc1nc(SCC(=O)NCCc2ccccc2)nc(C)c1C`, the Potency entry is “inactive”.

With `COc1ccccc1N=C1SCC(=O)N1c1ccccc1OC`, the Potency entry is “inactive”.

With `c1csc(Cn2nnnc2CN2CCN(c3nc4ccccc4s3)CC2)c1`, the Potency is 17.8 µM (active).

On to `O=C(NCc1ccc(F)cc1)C(=O)NCC(c1cccs1)S(=O)(=O)c1cccs1` (centres undefined), for which the Potency result was “inactive”.

For `CCC(=O)N1CCc2cc(Br)cc(S(=O)(=O)CCC(=O)NCc3ccccc3OC)c21`, the Potency entry is “inactive”.

Turning to `Cc1cc(=S)nc(-c2ccccn2)[nH]1`, the Potency entry was “inactive”.

For the molecule `COC(=O)c1ccc(CSc2ccc3nnc(-c4ccc(F)cc4)n3n2)o1`, the Potency result is “inactive”.

Turning to `Cc1ccc(CSc2nc3ccccc3cc2C=O)cc1`, the Potency entry is “inactive”.

As for `CC(C)c1cccc(C(C)C)c1NC(=O)CNCC(O)c1ccccc1` (centres undefined), the Potency entry is “inactive”.

For the molecule `COc1ccc(NC(=O)c2[nH]c(C)c(C(C)=O)c2C)cc1`, the Potency entry is “inactive”.

Consider `Cc1ccc(F)c([C@H]2C3C=CCC(c4ccccc4)C3C(=O)N2Cc2ccccc2)c1` (some centres undefined), for which the Potency entry was “inactive”.

For `COc1ccc(C(=O)Nc2ccc(N3CCN(C(=O)c4ccccc4C)CC3)cc2)cc1`, the Potency result is “inactive”.

For `COc1cccc(N2CCN(c3c4c(nc5nncn35)CCC4)CC2)c1`, the Potency is 14.1 µM (active).

For the molecule `O=C(/C=C/c1cccs1)c1cc(Cl)ccc1OC(=O)N1CCOCC1`, the Potency is 17.8 µM (active).

Regarding `O=c1nc(N/N=C/C=C/c2ccccc2)cn[nH]1`, the Potency was 14.1 µM (active).

Consider `COc1ccc(CN2CCNC(=O)C2CC(=O)NC2CCCC2)c(OC)c1` (centres undefined), for which the Potency result is “inactive”.

Turning to `COc1cc2c(cc1NC(=O)c1cc(-c3ccncc3)nc3ccccc13)oc1ccccc12`, the Potency result was “inactive”.

As to `N#CC1=C(N)Nc2nc3ccccc3n2C1c1ccc(F)cc1` (centres undefined), the Potency entry was “inactive”.

`Cc1ccccc1Nc1sc(C(=O)c2ccccc2)c(N)c1S(C)(=O)=O`: the Potency entry was “inactive”.

Consider `Cc1cc2nc(-c3ccc[nH]c3=O)[nH]c2cc1C`, for which the Potency was 12.6 µM (active).

Consider `CCN(Cc1cc(=O)oc2cc(C)ccc12)c1ccccc1`, for which the Potency entry was “inactive”.

As for `O=C(/C=C/Nc1ccccc1)c1ccccc1`, the Potency is 7.94 µM (active).

For `CCCc1nn2cc(-c3ccc(C)c(C)c3)nc2s1`, the Potency was 14.1 µM (active).

In the case of `COc1cc(SC)ccc1C(=O)NCCOc1c(C)cc(C)cc1C`, the Potency result was “inactive”.

These data come from PubChem BioAssay AID1347131 (National Center for Advancing Translational Sciences (NCATS), 2019).
